Hit rate of the full screen: of about 360,000 compounds, about 10,000 (2.8%) were called active. Another 4% or so got no clear call; they are omitted. The list comes from a sample in which actives are over-represented; it also holds similar structures and randomly drawn compounds. Values without a mark were called inactive. The call rests on the fitted dose curve; in most records, active means well fitted inhibition curve with a large enough effect; inconclusive means small, poorly fitted or top-dose-only effect; inactive means flat fitted curve, though single readings scatter.
target: Serine/threonine-protein kinase PLK1 (Homo sapiens) (UniProt P53350); assay: qHTS for Inhibitors of PLK1-PDB (polo-like kinase 1 - polo-box domain): Primary Screen; conditions: Plk1 PBD binding of FITC phosphopeptide, fluorescence polarization; further: nearly all actives have a fitted effect of over 65% in size; on max response, negative = inhibition: series mostly up to about 57 µM
From the text: The polo-like kinase 1 (Plk1) is a member of a conserved subfamily of serine / threonine protein kinases that plays a pivotal roles in cell proliferation. It has a C-terminal non-catalytic region called the polo-box domain (PBD) that plays a crucial role in the subcellular localization of the Plk1. […] Furthermore, depletion of the overexpressed Plk1 by RNAi efficiently induces apoptotic cell death in cancer and reduces tumor growth in mouse xenograft models. Thus, targeting Plk1 is an appealing strategy for anti-cancer therapy. Therefore, this project aimed to screen the Molecular Libraries Small Molecule Repository (MLSMR) using a novel approach to find inhibitors that target the Plk1 PBD instead of the conventional N-terminal catalytic domain. This project employed a fluorescence polarization (FP) assay using a FITC-conjugated phospho-9-mer (p-9-mer) peptide and purified human Plk1 PBD protein. The identified small molecule inhibitors of Plk1 PBD can then further be developed into useful tools for biomedical and clinical research that complements or replaces current relevant disease therapy. NIH Chemical Genomics Center [NCGC] NIH Molecular Libraries Probe Centers Network [MLPCN] MLPCN Grant: MH100728 Assay Submitter (PI): Kyung Lee, NCI
Four microliter of 25 nM FITC-p-9-mer + 60 nM Plk1 PBD in buffer solution (final concentrations 25 nM and 60 nM respectively) or 4 uL of 25 nM FITC-p-9-mer (final concentration 25 nM) in buffer will be dispensed into a 1,536 Greiner medium-binding black solid plate. Small molecules at final concentrations of 18 nM to 57 uM and positive control phospho-9-mer (sequence: Ac-PPLHSpTAI-NH2) at final concentrations 26 nM to 57 uM and phospho-13-mer (sequence: Ac-[…]pTAI-NH2) at final concentrations of 1 nM to 2.3 uM will be pin-transferred (23 nL) to the plate via a Kalypsys pin-tool robotics equipped with a 1,536-pin array. The reaction plate will be centrifuged for 1 min at 1000 rpm and incubated at room temperature for 10 min. The FITC fluorescence signals will be read using the PerkinElmer ViewLux plate reader at 480 / 20 nm excitation and 540 / 20 nm S and P polarization emission wavelengths. Reagent bottles will be kept submerged into 4 °C recirculating chiller bath and all liquid lines will be covered with aluminum foil to minimize degradation. Library plates will be screened starting from the lowest to the highest concentrations to minimize compound carryover. Vehicle only plates, with DMSO being pin-transferred instead of compound solutions, will be included regularly throughout the screen to record any systematic shifts in assay signal.
On the % scale 0 is the no-effect control and ±100 the full control effect; potency means the concentration at half of the fitted maximal effect.

Serine/threonine-protein kinase PLK1 (Homo sapiens), sequence (P53350 whole entry, looked up, the tested form may be a part): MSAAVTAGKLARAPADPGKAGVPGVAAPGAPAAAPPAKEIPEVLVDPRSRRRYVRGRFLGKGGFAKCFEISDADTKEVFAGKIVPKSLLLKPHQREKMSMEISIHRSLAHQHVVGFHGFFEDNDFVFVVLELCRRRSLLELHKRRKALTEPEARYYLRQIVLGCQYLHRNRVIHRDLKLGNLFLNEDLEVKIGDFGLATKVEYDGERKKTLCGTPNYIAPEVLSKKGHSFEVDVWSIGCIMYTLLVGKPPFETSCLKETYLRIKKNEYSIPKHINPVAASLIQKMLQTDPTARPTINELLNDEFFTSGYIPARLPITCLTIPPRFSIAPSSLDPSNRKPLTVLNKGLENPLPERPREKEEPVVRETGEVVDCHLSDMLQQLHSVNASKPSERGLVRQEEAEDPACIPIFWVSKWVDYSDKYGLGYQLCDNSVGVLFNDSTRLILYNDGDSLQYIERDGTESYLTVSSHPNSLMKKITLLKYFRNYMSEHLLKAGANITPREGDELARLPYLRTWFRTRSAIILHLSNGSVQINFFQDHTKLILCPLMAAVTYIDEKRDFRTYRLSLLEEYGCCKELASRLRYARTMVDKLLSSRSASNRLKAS

| Compound | max response, negative = inhibition [%] | Potency |
| --- | --- | --- |
| CCOC(=O)N1CCN(C(=O)C2CC(c3ccc(F)cc3)=NO2)CC1 (centres undefined) | -12.9 | – |
| O=C(COC(=O)/C=C/c1cn(-c2ccccc2)nc1-c1cccnc1)Nc1ccc(Cl)cc1Cl | 13.1 | – |
| Cc1ccc(Cc2c(-c3ccc(C)cc3)nc3c4ccccc4ccn23)cc1 | 5.48 | – |
| Cc1sc2ncnc(SCC(=O)NC3CCS(=O)(=O)C3)c2c1C (centres undefined) | -10.2 | – |
| Nc1cc(N)nc(SCC(=O)Nc2cccc(S(=O)(=O)N3CCCCC3)c2)n1 | -3.4 | – |
| Cc1ccc(-c2nn(-c3ccccc3)cc2C(=O)NC2CCC(O)CC2)cc1 (centres undefined) | 6.03 | – |
| CC(=O)Nc1ccc(C=Cc2ccc([N+](=O)[O-])cc2)cc1 | -17.4 | – |
| C=C1C(=O)OC2C1CCC(C)=CCCC1(C)OC21 (centres undefined) | -24.4 | – |
| Nn1c(SCC(=O)Nc2nccs2)nnc1-c1ccco1 | -17.8 | – |
| O=C(COC(=O)c1cccc(Cl)c1Cl)NC1CCCCCC1 | -7.54 | – |
| O=C(OCc1cn([C@H]2C[C@H](c3ccccc3)N(C(=O)c3cccs3)C[C@@H]2O)nn1)c1ccccc1 | -2.46 | – |
| Cc1ccc(S/C(=N\S(=O)(=O)c2ccc(Cl)cc2)c2ccccc2)cc1 | – | 2.67 µM (active) |
| CC(=NNC(N)=O)C1CC2CCC1CC2 (centres undefined) | -7.72 | – |
| COC(=O)c1cccc(-n2[nH]nnc2=S)c1 | – | 23.8 µM (active) |
| O=C(O)c1ccccc1-c1ccccc1C(=O)NCc1cccnc1 | -5.72 | – |
| CCNC(=O)C1CCCN(C(=O)c2ccc(OC)cc2OC)CC1 (centres undefined) | -11.4 | – |
| Clc1ccc(-c2cccc3nccn23)cc1 | -1.38 | – |
| CCN(C(=O)CN1CCN(Cc2ccccc2)CC1)c1c(N)n(Cc2ccccc2)c(=O)[nH]c1=O | – | 23.8 µM (active) |
| Nc1ccc(C(=O)Nc2ccccc2N)cc1 | -11.6 | – |
| CCn1c(CNC(=O)c2ccccc2)nnc1SCC(=O)N1CCN(c2ccccc2)CC1 | -1.21 | – |
| CC1(C(=O)NCc2ccc(F)c(F)c2)Cc2c(-c3ccc4c(c3)OCO4)ccnc2O1 (centres undefined) | 5.1 | – |
| CCC(=O)N1CCCC1(C)C(=O)Nc1ccc2c(c1)CCN2C(C)=O (centres undefined) | -12.6 | – |
| CC(=O)N1c2ccc(S(=O)(=O)NCCC(=O)N(C)C3CCCCC3)cc2CC1C (centres undefined) | – | 2.99 µM (active) |

| Compound | max response, negative = inhibition [%] | Potency |
| --- | --- | --- |
| C=CCNC(=O)CCCC(=O)NCC=C | 2.64 | – |
| CCOC(=O)c1sc(NC(=O)CSc2nc(C)cc(C(F)(F)F)n2)c(C#N)c1C | – | 2.99 µM (active) |
| Cc1cccc(NC(=S)N2CCC(C(=O)c3ccc(F)cc3)CC2)c1 | – | 2.99 µM (active) |
| CC(C)n1c(=S)[nH]c2cc(C(F)(F)F)ccc21 | -24.5 | – |
| Cc1cccc(C)c1NC(=O)C(c1cccc2ccccc12)n1c(=O)c(-c2ccco2)nc2ccccc21 (centres undefined) | -15.3 | – |
| CCOC(=O)c1c(C)[nH]c(C)c1C(=O)COC(=O)/C=C/c1cccc([N+](=O)[O-])c1 | 1.23 | – |
| CN1C(=O)/C(=C\c2cc(Br)cs2)c2ccccc21 | 9.61 | – |
| COc1ccc(S(=O)(=O)NC(=O)C2(C)CCN2C(=O)COc2ccc(Cl)cc2)cc1 (centres undefined) | -3.35 | – |
| CC(C)C[C@@H]1COc2cc(N3CCC[C@@H]3CO)ccc2S(=O)(=O)N1 | 2.66 | – |
| CCCOc1ccc(F)cc1-c1cc(C(=O)Nc2ccc(F)cc2)[nH]n1 | 6.37 | – |
| COc1ccc(C(=O)CSc2nccc(=O)[nH]2)cc1 | -2.62 | – |
| COc1ccc(NC(=O)C2(C)Cc3c(-c4cccc(NC(C)=O)c4)ccnc3O2)cc1 (centres undefined) | 1.6 | – |
| COc1ccc(CC(N)c2csc(NC(=O)NC(c3ccccc3)c3ccccc3)n2)cc1 (centres undefined) | -3.78 | – |
| CC(=O)/C(=N\Nc1ccc(Cl)cc1Cl)Sc1cccc2cccnc12 | – | 4.23 µM (active) |
| CCCn1c(SCC(=O)c2ccc3c(c2)OCCO3)nnc1C(C)C | – | 2.99 µM (active) |
| COc1cc(NC(=O)CSC(=S)N2CCCC2)c(OC)cc1Cl | -15.5 | – |
| COc1ccc([C@H]2CC(=O)C=C(c3ccc(C)cc3)C2)cc1 | -18.7 | – |
| COCOCCn1cc(CN2CCS(=O)(=O)N(Cc3ccc(-c4ccccc4)cc3)C(CC(C)C)C2=O)nn1 (centres undefined) | -0.127 | – |
| O=C(NCc1ccccc1Cl)c1csc([C@@H]2O[C@H](CO)[C@@H](O)[C@H]2O)n1 | -2.33 | – |
| CCC(CC)c1nnc(NC(=O)C2=COCCO2)s1 | -0.0349 | – |
| NS(=O)(=O)c1ccc(CCNC(=O)CN2C(=O)c3ccccc3S2(=O)=O)cc1 | -4.84 | – |
| COC(=O)Cc1ccc(NC(=S)NCc2ccccc2)cc1 | -14.7 | – |
| CC1=NN(C(=O)c2ccc(Br)cc2)C(O)(c2ccccc2)C1 (centres undefined) | -4.08 | – |

| Compound | max response, negative = inhibition [%] | Potency |
| --- | --- | --- |
| Cn1c(=O)[nH]c(=O)c2c1nc(N1CCN(CCO)CC1)n2CCSc1nc2ccccc2s1 | -15.4 | – |
| CN1CCN(CCCNC(=O)c2ccc(/C=C3\Oc4ccccc4N(Cc4ccc(Cl)cc4)C3=O)cc2)CC1 | -4.87 | – |
| COc1cncc(-c2cnc3sc(NCCc4ccccn4)nn23)c1 | -12.3 | – |
| Cc1ccccc1-c1csc(C(O)c2cccc(Cl)c2)n1 (centres undefined) | -10.6 | – |
| CCCCN(C(C)=O)c1ccc2c(c1)C1CC2CCN1Cc1ccccc1 (centres undefined) | -11 | – |
| Cc1ccc(NC(=O)Cc2nnc(SCC(=O)Nc3nncs3)n2C)cc1 | -3.59 | – |
| O=C(Nc1ccc(N2CCCC2=O)cc1)c1cncc(Br)c1 | 6.3 | – |
| Cn1ncc([N+](=O)[O-])c1C(=O)Nc1cc(Cl)ccc1Cl | -6.39 | – |
| COc1cc(NC(=O)c2cc(-c3ccc(F)cc3OC(C)C)n[nH]2)cc(OC)c1OC | -10.2 | – |
| Cc1cc(C)n2c(Nc3c(C)cccc3C)c(CCc3ccccc3)nc2n1 | -7.58 | – |
| Cc1cccc(C)c1NC(=O)C(c1ccc(C(F)(F)F)cc1)n1c(=O)c(-c2ccco2)nc2ccccc21 (centres undefined) | -16.2 | – |
| CC1(C)CC(=O)C=C(c2ccccc2CO)C1=O | -0.138 | – |
| O=C(COC(=O)c1ccccc1)Nc1cccc(S(=O)(=O)N2CCOCC2)c1 | 10.6 | – |
| O=C(Nc1ccccc1-c1ccccc1)c1ccccc1[N+](=O)[O-] | -3.58 | – |
| Cc1nc2ccc(NC(=O)c3cccc(S(=O)(=O)N4CCOCC4)c3)cc2s1 | -2.09 | – |
| COc1ccc(Cn2c(=O)oc3ccccc32)cc1 | -4.16 | – |
| Cc1ccc(SCC(=O)N2CCN(c3ccc(F)cc3)CC2)cc1 | 4.7 | – |
| CCCNC(=O)C1(C)CCN(C(=O)c2cc(F)ccc2C)C1 (centres undefined) | -7.98 | – |
| Cc1cccc(NC(=O)c2cc(S(=O)(=O)N3CCC4(CC3)OCCO4)ccc2F)c1 | – | 26.7 µM (active) |
| O=C(c1ccc(F)cc1)n1c(=S)nc2ccccn21 | – | 26.7 µM (active) |
| CC1CCN(c2ccc3c(c2)S(=O)(=O)c2cc(C(=O)O)ccc2C3=O)CC1 | 2.83 | – |
| Cc1ccc(C)c(S(=O)(=O)N2CCN(C(=O)Nc3ccccc3)CC2)c1 | -2.91 | – |
| CCn1c(=S)sc2c(=O)n(CC(=O)Nc3ccc(OC)cc3)c(C)nc21 | – | 33.6 µM (active) |

| Compound | max response, negative = inhibition [%] | Potency |
| --- | --- | --- |
| CCN(C(=O)CSc1ncn[nH]1)c1cccc2ccccc12 | -2.53 | – |
| COc1ccc(NC(=O)C2Cc3c(-c4ccc5c(c4)OCO5)ccnc3O2)cn1 (centres undefined) | -5.75 | – |
| COC(=O)C(Cc1c[nH]c2ccccc12)NC(=O)CCNC(=O)c1ccco1 (centres undefined) | 3.99 | – |
| CCCCn1c(SCC(=O)N2CCOCC2)nc2c1c(=O)n(C)c(=O)n2C | -13.8 | – |
| Fc1ccc(Nc2nnns2)cc1 | – | 13.4 µM (active) |
| CC1CCN(C(=O)c2ccc(S(=O)(=O)Cc3cc(F)ccc3F)c([N+](=O)[O-])c2)CC1 | – | 15 µM (active) |
| COc1cc(CNc2ncnc3c2ncn3[C@H]2CN(Cc3cccs3)C[C@@H](CO)O2)cc(OC)c1OC | -6.55 | – |
| CC(=O)OCC(C)n1c(=O)c2ccccc2n1C(C)=O (centres undefined) | 1.28 | – |
| CCOc1cc(C)ccc1OCc1nnc(SCC(=O)Nc2cccc(C(=O)O)c2)n1-c1ccccc1 | -7.97 | – |
| CCOC(=O)N1CCN(C(=O)C(=O)Nc2sc3c(c2C#N)CC(C)(C)OC3)CC1 | -23.2 | – |
| CC(C)=C1SC(N2CCN(c3cccc(C)c3)CC2)=NC1=O | -13.5 | – |
| CCCn1c(=O)c(C(=O)Nc2cc(C)ccn2)c(O)c2ccccc21 | -9.12 | – |
| CC(C)Oc1ccc(CC(=O)NNC(=S)Nc2ccc(Br)cc2)cc1 | – | 13.4 µM (active) |
| O=C(c1ccc(C(F)(F)F)cc1)C1CCCN(C(=O)c2csnn2)C1 (centres undefined) | 2.18 | – |
| Cc1cc2nc(-c3ccc(Cl)cc3)c(Cc3cccc(F)c3)n2c(C)c1Br | -18.5 | – |
| CC(=O)Nc1cccc(-c2ccnc3c2CC(C)(C(=O)NCc2ccccc2)O3)c1 (centres undefined) | 0.623 | – |
| O=C(NCCS(=O)(=O)N1CCN(c2ccccc2F)CC1)c1ccc(Br)o1 | – | 15 µM (active) |
| Cc1cc(C(=O)COC(=O)c2cccs2)c(C)n1-c1c(C)n(C)n(-c2ccccc2)c1=O | – | 29.9 µM (active) |
| CN(CC(=O)Nc1ccc(F)cc1)C(=O)c1ccc(-c2ccc(Cl)cc2)o1 | -3.69 | – |
| CCOC(=O)c1c(NC(=O)C2(C)Cc3ccccc3C(=O)O2)sc2c1CCCC2 (centres undefined) | – | 23.8 µM (active) |
